Results filed as inconclusive are left out. Entries that show only a call come without a potency. Unmarked numbers belong to inactive results. Activity calls are given as the source filed them. Calls come from the whole dose curve; as a rule, active = well fitted inhibition curve with a large enough effect; inconclusive = small, poorly fitted or top-dose-only effect; inactive = no such curve, though single readings can be large or run the other way.
Each molecule was assayed against Rap guanine nucleotide exchange factor 4 (Homo sapiens) (UniProt Q8WZA2) (assay: Confirmatory qHTS for antagonist of cAMP-regulated guanine nucleotide exchange factor 4 (EPAC2) (AID 1645885; note: nearly all actives have a fitted effect of over 25% in size; note: potency is the fitted concentration of half-maximal effect)). Settings: EPAC2 Rap1B-BODIPY-GDP exchange fluorescence, biochemical; series mostly up to 12.7 µM.
Sequence of Rap guanine nucleotide exchange factor 4 (Homo sapiens) (Q8WZA2 whole entry, looked up): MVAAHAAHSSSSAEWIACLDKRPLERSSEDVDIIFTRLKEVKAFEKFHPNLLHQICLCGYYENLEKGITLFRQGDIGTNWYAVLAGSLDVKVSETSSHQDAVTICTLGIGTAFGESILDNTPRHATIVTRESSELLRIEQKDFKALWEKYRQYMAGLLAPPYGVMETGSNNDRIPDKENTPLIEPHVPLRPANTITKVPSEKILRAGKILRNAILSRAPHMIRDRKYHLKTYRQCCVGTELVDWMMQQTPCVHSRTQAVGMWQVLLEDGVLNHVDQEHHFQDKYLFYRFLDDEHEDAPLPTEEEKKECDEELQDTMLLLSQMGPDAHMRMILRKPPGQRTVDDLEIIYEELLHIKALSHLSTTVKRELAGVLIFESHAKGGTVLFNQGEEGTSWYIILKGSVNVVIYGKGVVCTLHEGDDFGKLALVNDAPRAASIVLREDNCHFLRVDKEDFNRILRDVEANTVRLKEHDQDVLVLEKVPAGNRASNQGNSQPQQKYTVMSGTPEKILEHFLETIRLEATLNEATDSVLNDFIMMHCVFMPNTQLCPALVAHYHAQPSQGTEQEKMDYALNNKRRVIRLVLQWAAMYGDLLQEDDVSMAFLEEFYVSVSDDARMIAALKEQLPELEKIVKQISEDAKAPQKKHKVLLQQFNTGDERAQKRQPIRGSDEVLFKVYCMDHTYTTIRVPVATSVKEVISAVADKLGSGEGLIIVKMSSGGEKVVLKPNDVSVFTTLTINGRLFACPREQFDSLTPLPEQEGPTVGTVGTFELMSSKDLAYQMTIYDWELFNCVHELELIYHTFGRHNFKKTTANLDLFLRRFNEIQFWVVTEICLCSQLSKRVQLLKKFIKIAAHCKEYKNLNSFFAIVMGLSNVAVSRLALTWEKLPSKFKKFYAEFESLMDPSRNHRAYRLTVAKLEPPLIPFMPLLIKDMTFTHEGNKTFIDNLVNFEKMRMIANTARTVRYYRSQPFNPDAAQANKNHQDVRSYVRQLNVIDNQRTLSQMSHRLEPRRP

| Structure (SMILES) | Potency | outcome |
| --- | --- | --- |
| N#C/C(=C/C1=C(N2CCOCC2)C(=C/c2cccc([N+](=O)[O-])c2)/CC1)C(=O)Nc1ccccc1F | inactive |  |
| NC(=O)C1CCN(C(=O)c2ccc3c(=O)n(Cc4cccc(Br)c4)c(=S)[nH]c3c2)CC1 | inactive |  |
| CC(C)CNc1ncnc2onc(-c3ccc(Cl)cc3)c12 | inactive |  |
| COCOCCn1cc(CN2CCS(=O)(=O)N(Cc3ccc(-c4ccccc4)cc3)C(CC(C)C)C2=O)nn1 (stereo not drawn) | 3.01 µM (active) |  |
| CCOC(=O)c1ccc(NC(=S)NNC(=O)C2(C)CC2(Cl)Cl)cc1 (stereo not drawn) | inactive |  |
| CC(=O)C(=Cc1ccc(Cl)cc1)C(=O)c1ccccc1 | inactive |  |
| CC(=O)c1ccc(OCc2nnn(CC(=O)NS(=O)(=O)c3ccc(C)cc3)c2-c2ccccc2)cc1 | inactive |  |
| COc1ccc(NC(=O)Cn2ncc(Cl)c(Cl)c2=O)cc1S(=O)(=O)N1CCOCC1 | inactive |  |
| Cc1ccc(O)c(-c2n[nH]c3c2C(c2ccc(F)cc2)N(Cc2ccco2)C3=O)c1 (stereo not drawn) | inactive |  |
| O=c1cc(-c2ccccc2)[nH]n1-c1nc2ccccc2s1 | inactive |  |
| Cc1ccnc(NC(=O)C2CCN(S(=O)(=O)c3cccc(C(F)(F)F)c3)CC2)c1 | inactive |  |
| O=C(c1[nH]c(C(F)(F)F)nc1-c1ccccc1)N1CCC(C(O)(c2ccccc2)c2ccccc2)CC1 | inactive |  |
| CCc1nc2ccc(C(=O)Nc3ccc(OC)c(OC)c3)cn2c1N(C)CCC(C)C | inactive |  |
| Cc1ccc(C)c(Cn2c(C3CC(=O)N(c4ccccc4C)C3)nc3ccccc32)c1 (stereo not drawn) | inactive |  |
| C/C(=N\Nc1ccc([N+](=O)[O-])cc1)c1ccc(O)cc1 | 26.9 µM (active) |  |
| Cc1cccc(C(=O)OCC(=O)c2ccc(CC(=O)N3CCOCC3)s2)c1C | inactive |  |
| CCc1nc2c(OCc3ccc(OC)cc3)cccn2c1N(C)C(=O)c1ccc(OC)cc1 | inactive |  |
| Cc1cccc(N2CCN(C(=O)c3[nH]c(C(F)(F)F)nc3-c3ccccc3)CC2)c1C | inactive |  |
| Cc1ccc(Nc2nnc(-c3ccc(C)c(S(N)(=O)=O)c3)c3ccccc23)cc1 |  | inactive [at 12.7 µM] |
| CCOC(=O)C1=C(C)NC(C)=C(C(=O)OCC)C1c1cccc([N+](=O)[O-])c1 | inactive |  |

| Structure (SMILES) | Potency | outcome |
| --- | --- | --- |
| COc1ccc(S(=O)(=O)/N=C2/NC(=O)/C(=C\c3cc(OC)c(OC)cc3[N+](=O)[O-])S2)cc1 | inactive |  |
| COc1cc(NC(=O)c2cc3nc(-c4ccccc4)cc(-c4ccccc4)n3n2)cc(OC)c1OC | inactive |  |
| Cc1csc(NC(=O)CSc2sc3c(O)cc(=O)[nH]c3c2C#N)n1 | inactive |  |
| O=c1[nH]cc(N=Cc2cc(Cl)cc(Cl)c2O)c(=O)[nH]1 | inactive |  |
| Cc1ccccc1/C=C1\SC(=S)N(/N=C/c2cc([N+](=O)[O-])ccc2O)C1=O | inactive |  |
| CSc1cccc(N2CC(C(=O)Nc3cccc(S(=O)(=O)N4CCCC4)c3)CC2=O)c1 (stereo not drawn) | inactive |  |
| O=C1/C(=C/c2cccs2)COc2ccccc21 | inactive |  |
| C[C@@H]1CN([C@@H](C)CO)C(=O)c2ccccc2-c2ccccc2CO[C@@H]1CN(C)S(=O)(=O)c1ccc(C(F)(F)F)cc1 | inactive |  |
| CCCCn1c(COc2cccc(OC)c2)nc2ccccc21 |  | inactive [at 12.7 µM] |
| O=C(NC1(O)C(=O)c2ccccc2C1=O)c1ccc(C(F)(F)F)cc1 | inactive |  |
| Fc1ccc(/C=C2\CCCC3=C2Nc2ncnn2C3c2ccc(F)cc2)cc1 (stereo not drawn) | inactive |  |
| CCCN1CCN(c2ncnc3sc(C(=O)Nc4ccc(OC(F)(F)F)cc4)c(C)c23)CC1 | inactive |  |
| Cc1ccc(NC(=O)c2sc3nc(-c4ccncc4)ccc3c2N)cc1 | inactive |  |
| Clc1cccc(Cc2c(-c3ccco3)nc3ccc(Br)cn23)c1 | inactive |  |
| CCN(C(=O)Cn1c(C(=O)OC)cc2sccc21)c1cccc(C)c1 | inactive |  |
| NS(=O)(=O)c1ccc2c(c1)C1C=CCC1C(C1CC=CCC1)N2 (stereo not drawn) | inactive |  |
| CN(C)c1ccc(/C=C/c2cc[n+](C)c3ccccc23)cc1 | 49.4 µM (active) |  |
| O=C1CCC[C@@H]2CC(N(Cc3cc4ccccc4s3)c3ccccc3)C[C@@H]3CCN1[C@H]23 (stereo partly drawn) | inactive |  |
| CN(C)S(=O)(=O)N(CC(=O)NCCSc1ccc(Cl)cc1)c1ccccc1 | inactive |  |
| O=C(CC(c1ccccc1)c1cc(Cl)ccc1O)N1CCCC1 (stereo not drawn) | inactive |  |

What follows are molecules tested against Rap guanine nucleotide exchange factor 3 (Homo sapiens) (UniProt O95398) (assay: Counterscreen qHTS for antagonist of cAMP-regulated guanine nucleotide exchange factor 3 (EPAC1) (AID 1645888;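 note: fluorescence loss as bound BODIPY-GDP is released from Rap1B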)). Settings: Rap1B-BODIPY-GDP nucleotide exchange, fluorescence; series mostly up to 154 µM.
Sequence of Rap guanine nucleotide exchange factor 3 (Homo sapiens) (O95398 whole entry, looked up): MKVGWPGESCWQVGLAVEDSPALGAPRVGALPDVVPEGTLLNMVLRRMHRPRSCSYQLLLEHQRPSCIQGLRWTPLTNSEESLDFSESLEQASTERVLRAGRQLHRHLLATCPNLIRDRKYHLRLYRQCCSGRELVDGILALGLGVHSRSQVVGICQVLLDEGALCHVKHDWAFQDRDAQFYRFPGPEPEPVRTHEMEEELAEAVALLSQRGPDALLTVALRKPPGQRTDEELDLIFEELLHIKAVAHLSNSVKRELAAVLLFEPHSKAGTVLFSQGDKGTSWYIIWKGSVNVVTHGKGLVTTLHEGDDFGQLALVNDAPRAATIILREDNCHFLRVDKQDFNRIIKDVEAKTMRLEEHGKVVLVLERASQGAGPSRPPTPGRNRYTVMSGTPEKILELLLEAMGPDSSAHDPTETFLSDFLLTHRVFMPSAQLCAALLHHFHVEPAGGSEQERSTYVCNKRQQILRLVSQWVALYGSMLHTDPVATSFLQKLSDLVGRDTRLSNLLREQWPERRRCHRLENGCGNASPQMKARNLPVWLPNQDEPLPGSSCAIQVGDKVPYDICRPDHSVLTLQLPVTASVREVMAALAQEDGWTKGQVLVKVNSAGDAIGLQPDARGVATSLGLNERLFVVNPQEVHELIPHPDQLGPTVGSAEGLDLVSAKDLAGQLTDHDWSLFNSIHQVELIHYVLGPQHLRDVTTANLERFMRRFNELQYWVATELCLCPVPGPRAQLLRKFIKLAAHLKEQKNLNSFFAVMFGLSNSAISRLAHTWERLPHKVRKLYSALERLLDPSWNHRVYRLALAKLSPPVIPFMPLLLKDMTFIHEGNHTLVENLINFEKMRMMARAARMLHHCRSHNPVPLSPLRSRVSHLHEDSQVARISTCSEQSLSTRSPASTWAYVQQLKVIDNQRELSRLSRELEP
Outline: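 Rap1B-BODIPY-GDP 250 nM + GDP 50 uM; cpds 7-pt, final 9.74 nM–152 uM (activator mode) or from 7.32 nM upwards (inhibitor mode); RT; FI 480/540 nm at 5 and 30 min, then ± cAMP, reread.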

| Structure (SMILES) | activity change, negative = inhibition | Potency |
| --- | --- | --- |
| N#C/C(=C/C1=C(N2CCOCC2)C(=C/c2cccc([N+](=O)[O-])c2)/CC1)C(=O)Nc1ccccc1F | -3.26% [at 30.8 µM] |  |
| NC(=O)C1CCN(C(=O)c2ccc3c(=O)n(Cc4cccc(Br)c4)c(=S)[nH]c3c2)CC1 | -4.35% [at 30.8 µM] |  |
| CC(C)CNc1ncnc2onc(-c3ccc(Cl)cc3)c12 |  | inactive |
| COCOCCn1cc(CN2CCS(=O)(=O)N(Cc3ccc(-c4ccccc4)cc3)C(CC(C)C)C2=O)nn1 (stereo not drawn) | -6.67% [at 30.8 µM] |  |
| CCOC(=O)c1ccc(NC(=S)NNC(=O)C2(C)CC2(Cl)Cl)cc1 (stereo not drawn) |  | inactive |
| CC(=O)C(=Cc1ccc(Cl)cc1)C(=O)c1ccccc1 |  | inactive |
| CC(=O)c1ccc(OCc2nnn(CC(=O)NS(=O)(=O)c3ccc(C)cc3)c2-c2ccccc2)cc1 | -5.72% [at 30.8 µM] |  |
| COc1ccc(NC(=O)Cn2ncc(Cl)c(Cl)c2=O)cc1S(=O)(=O)N1CCOCC1 | 1.4% [at 30.8 µM] |  |
| Cc1ccc(O)c(-c2n[nH]c3c2C(c2ccc(F)cc2)N(Cc2ccco2)C3=O)c1 (stereo not drawn) |  | inactive |
| O=c1cc(-c2ccccc2)[nH]n1-c1nc2ccccc2s1 | 2.08% [at 30.8 µM] |  |
| Cc1ccc(C)c(Cn2c(C3CC(=O)N(c4ccccc4C)C3)nc3ccccc32)c1 (stereo not drawn) |  | inactive |
| Cc1cccc(C(=O)OCC(=O)c2ccc(CC(=O)N3CCOCC3)s2)c1C |  | inactive |
| CCc1nc2c(OCc3ccc(OC)cc3)cccn2c1N(C)C(=O)c1ccc(OC)cc1 |  | inactive |
| Cc1cccc(N2CCN(C(=O)c3[nH]c(C(F)(F)F)nc3-c3ccccc3)CC2)c1C |  | inactive |
| Cc1ccc(Nc2nnc(-c3ccc(C)c(S(N)(=O)=O)c3)c3ccccc23)cc1 |  | inactive |
| CCOC(=O)C1=C(C)NC(C)=C(C(=O)OCC)C1c1cccc([N+](=O)[O-])c1 | 3.16% [at 30.8 µM] |  |
| COc1cc(NC(=O)c2cc3nc(-c4ccccc4)cc(-c4ccccc4)n3n2)cc(OC)c1OC |  | inactive |
| Cc1csc(NC(=O)CSc2sc3c(O)cc(=O)[nH]c3c2C#N)n1 |  | inactive |
| O=c1[nH]cc(N=Cc2cc(Cl)cc(Cl)c2O)c(=O)[nH]1 |  | inactive |
| O=C1/C(=C/c2cccs2)COc2ccccc21 | -3.32% [at 30.8 µM] |  |
| CCCCn1c(COc2cccc(OC)c2)nc2ccccc21 |  | inactive |
| O=C(NC1(O)C(=O)c2ccccc2C1=O)c1ccc(C(F)(F)F)cc1 |  | inactive |
| Fc1ccc(/C=C2\CCCC3=C2Nc2ncnn2C3c2ccc(F)cc2)cc1 (stereo not drawn) | -4.64% [at 30.8 µM] |  |
| CCCN1CCN(c2ncnc3sc(C(=O)Nc4ccc(OC(F)(F)F)cc4)c(C)c23)CC1 |  | inactive |
| Cc1ccc(NC(=O)c2sc3nc(-c4ccncc4)ccc3c2N)cc1 |  | inactive |
| Clc1cccc(Cc2c(-c3ccco3)nc3ccc(Br)cn23)c1 | -13.4% [at 30.8 µM] |  |
| CCN(C(=O)Cn1c(C(=O)OC)cc2sccc21)c1cccc(C)c1 |  | inactive |
| O=C(CC(c1ccccc1)c1cc(Cl)ccc1O)N1CCCC1 (stereo not drawn) |  | inactive |

From PubChem BioAssay (NCATS)
